PHOSPHO1 block: inhibitors of human PHOSPHO1 phosphatase; inhibition, % at 13.3 µM; Q8TCT1; 290,000 compounds, 1.1% hits; recombinant PHOSPHO1, absorbance phosphatase assay; in the data active = inhibition above about 60%
Target sequence (Q8TCT1 whole entry, looked up): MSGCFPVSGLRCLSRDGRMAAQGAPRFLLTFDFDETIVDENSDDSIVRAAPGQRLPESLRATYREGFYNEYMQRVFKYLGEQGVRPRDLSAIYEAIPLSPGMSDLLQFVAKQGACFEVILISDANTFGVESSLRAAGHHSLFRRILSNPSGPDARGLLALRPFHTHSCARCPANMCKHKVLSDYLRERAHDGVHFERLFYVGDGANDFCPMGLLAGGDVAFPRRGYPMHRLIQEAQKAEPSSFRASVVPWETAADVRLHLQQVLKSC
PABP1 MLLE inh: inhibitors of microRNA-mediated deadenylation, human PABP1 MLLE binding. 360,000 compounds, 0.36% hits. GST-MLLE / FITC-PAM2 fluorescence polarization. inhibition, % at 20 µM. P11940; in the data active = inhibition above about 35%, passing the limit was not always enough;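 also: plate controls were DMSO wells with GST-MLLE for no effect and wells lacking GST-MLLE protein for full effect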
eIF4H inh: inhibitors of RNA binding by human eIF4H. inhibition, % at 35 µM. 290,000 compounds, 0.94% hits. eIF4H fluorescence polarization binding assay;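 also: calls also rest on retests at 20 µM and on dose response follow-up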
CRFBP-R2 block: antagonists of CRF-binding protein/CRF-R2 receptor complex; 350,000 compounds, 0.59% hits; HEK293 CRF-R2/CRF-BP, CRF-induced calcium fluorescence; inhibition, % at 11.8 µM;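 active = inhibition of the ligand-induced calcium signal above about 50% at the single tested concentration, limit read from the data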
PABP polyA inh: blocks human PABP binding to poly(A) RNA; fluorescence polarization; inhibition, % at 35 µM; 290,000 compounds, 1% hits;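 also: calls also rest on retests at 20 µM and on dose response follow-up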
* hit, by the source's call; ? = inconclusive; . = not tested or not shown. Only some compounds are listed: those with a hit (about 2.6% of all), similar ones and a draw of the others. Unless noted, no rule for the calls is given here.

SMILES	PHOSPHO1 block	PABP1 MLLE inh	eIF4H inh	CRFBP-R2 block	PABP polyA inh
Cn1nc(C(C)(C)C)cc1C(=O)N1CCCCC1c1cc(C(=O)NCc2ccc(F)cc2)no1 (stereo not drawn)	.	7.5	.	.	.
O=C(Cc1nnc(NC(=O)c2ccccc2)s1)N/N=C/c1cccc(O)c1	23.5	-32.3	-5.4	-33.2	10.8
CCCC(=O)NC(=S)Nc1c(C)cc(Br)cc1C	.	19.2	.	-25.5	.
COc1ccc(-c2ccnc(SCC(=O)N3CCN(c4ccccc4)CC3)n2)cc1	51.4	4.9	28.9	61.5*	4.1
Cc1ccc(C)n1/N=C1/NC(=O)CS1	43.1	4.5	91.9*	-2.9	72.6*
Cc1ccc(C2CC(=O)N3CN(Cc4ccco4)CSC3=C2C#N)cc1 (stereo not drawn)	75.9*	-3.5	-1.6	-10.9	16.5
CCCCn1c(/C=C/c2ccco2)nc2ccccc21	-18.6	-20.7	52.4*	21.6	2.2*
CN(CCO)S(=O)(=O)c1ccc2c(c1)C(=NNC(N)=O)c1cc(S(=O)(=O)N(C)CCO)ccc1-2	-5.9	8.6	-3.1	85.1*	-17.0
COCCn1c(SCC(=O)Nc2nnc(C)s2)nnc1-c1c[nH]c2ccccc12	13.1	-12.2	-3.9	-3.8	-12.3
COc1ccc(NC(=O)C[C@H]2C(=O)N(c3ccccc3)C[C@@H]2CSC)cc1	.	-1.6	.	-8.8	.
O=C(O)C1Nc2c(Cl)cc(Cl)cc2C2C=CCC12 (stereo not drawn)	-46.8	-20.0	84.3*	4.5	78.4*
Cc1oc(/N=C/c2ccccc2O)c(C#N)c1C	3.3	11.0	79.4*	-4.3	69.1*
Cc1ccc(C(O)c2ncc(-c3cccc4ccccc34)[nH]2)c(C)c1 (stereo not drawn)	.	-3.5	.	.	.
COC(=O)c1sc2ccccc2c1N	22.2	37.1	5.0	3.9	18.2
Cc1ccccc1-c1csc(C(O)c2ccccc2)n1 (stereo not drawn)	.	-5.4	.	.	.
COc1ccc(NC(=S)c2ccncc2)cc1	16.8	22.2	-6.0	22.5	-5.0
CC(=O)Nc1ccc(NC(=O)CC2Nc3cccc4cccc(c34)NC2=O)cc1 (stereo not drawn)	-10.4	24.6	106.1*	-30.3	83.7*
CCN(c1ccccc1)S(=O)(=O)c1cccc(C(=O)NCCOc2ccccc2OC)c1	.	-2.4	.	1.4	.
CCN(CC)CCn1c(=S)[nH]c2cc(C(=O)N3CC(C)CC(C)C3)ccc2c1=O (stereo not drawn)	12.7	-44.6	-1.8	13.4	-6.4
COc1ccc(CN(CCCn2cnc3c(OC)ncnc32)CCCn2cnc3c(OC)ncnc32)cc1	.	-5.9	.	-6.8	.
C=CCn1c(C)cc(C(=O)CSc2nnc(-c3cccc(S(=O)(=O)N(CC)CC)c3)o2)c1C	24.5	-97.3	6.9	8.7	-7.7
Cc1ccc(C(=O)CCC(=O)N2CCN(C/C=C/c3ccccc3)CC2)cc1	.	-2.6	.	-3.4	.
CCOC(=O)CSc1nc2ccccc2c(=O)n1CCN1CCOCC1	6.3	26.5	5.4	-3.1	-0.7
O=C(/C=C\c1ccc2c(c1)OCO2)CC1(O)C(=O)Nc2ccccc21 (stereo not drawn)	18.8	-8.3	-11.4	-1.4	11.7
Cc1ccc2c(c1)sc[n+]2Cc1ccccc1	52.4	38.0*	-1.0	-18.8	-3.0
SMILES	PHOSPHO1 block	PABP1 MLLE inh	eIF4H inh	CRFBP-R2 block	PABP polyA inh
CC(Oc1ccc(C(=O)c2ccc(F)cc2)cc1)C(=O)N1CCOCC1 (stereo not drawn)	.	-3.4	.	0.3	.
CCC(=O)NC(=S)Nc1c(C)cc(Br)cc1C	32.2	43.6*	-5.7	-26.0	13.5
CCOC(=O)CSC1=C(C#N)C(=O)NC2(CCCCC2)S1	97.9*	23.4	-9.3	-5.8	27.1
O=C(NCCCc1ccccc1)c1cccc(NC(=O)C2CCCC2)c1	.	-8.0	.	3.5	.
CCNC(=O)C1(C)CCN(Cc2ccc(C#N)cc2)C1 (stereo not drawn)	.	2.1	.	.	.
CCCCc1c(C)nc2ccc(C(=O)OCC)cc2c1Cl	-8.6	-7.3	2.9	-29.9	120.4*
O=C(/C=C/c1ccc(Br)o1)Nc1nccs1	-5.9	-1.2	56.8*	2.9	7.4*
COc1cccc(C2CC(=O)N3CN(c4cccc(Cl)c4C)CSC3=C2C#N)c1OC (stereo not drawn)	88.1*	-28.9	7.7	-9.1	36.4
Cc1ccc(/C=C2\SC(=S)N(c3c(C)n(C)n(-c4ccccc4)c3=O)C2=O)cc1	-4.6	47.2*	2.7	25.4	-2.1
CCCNc1cc(=S)nc(N)[nH]1	-82.6	41.9*	?	-10.2	?
O=C1C(=Cc2ccco2)C(=O)c2ccccc21	-4.4	28.2	37.9	26.6	-6.5
CC1CC(=O)c2c(cc3c(-c4c(O)cc(O)c5c(O)c6c(cc45)OC(C)CC6=O)c(O)cc(O)c3c2O)O1 (stereo not drawn)	-64.0	-8.5	100.2*	-3.0	91.8*
CC(=O)c1ccc2c3c(cc(C)c2c1)CCCC3	.	2.2	.	-9.3	.
Cc1ccc(OCCC(=O)O)cc1	20.3	1.2	?	85.2*	22.9*
O=[N+]([O-])c1cccc(NC(=S)Nc2nc(-c3ccccc3Cl)cs2)c1	31.3	42.4*	13.6	-2.2	-3.1
COC(=O)c1ccccc1NC(=S)N(C)C	-5.3	-11.2	-0.3	-4.0	-4.4
COC(=O)c1nc(-c2ccc(C)cc2)[nH]c1C(C)(C)C	.	13.0	.	.	.
CN1C[C@@H]2[C@@H]3C(=O)N(C)C(=O)[C@@H]3[C@](Cc3ccccc3)(C1=O)N2C(=O)c1ccc(Cl)cc1	.	-6.0	.	-6.8	.
Cc1ccc([C@@H]2CC=C(C(=O)O)[C@H](c3ccc(Cl)cc3)N2S(=O)(=O)c2ccccc2C)cc1	.	2.6	.	21.6	.
O=C(N/N=C/c1ccncc1)c1cccc(S(=O)(=O)Nc2ccc(Cl)cc2)c1	14.9	10.0	69.6*	-3.0	9.5
O=C(c1cc(-c2ccccc2)nc2ccccc12)N1CCCC1	14.3	-5.7	-8.0	-4.0	-8.1
O=C1c2ccccc2C(=O)N1CCSc1ncn[nH]1	7.8	-6.3	2.1	-6.7	27.2
CCC12C(=Nc3c(Cl)cccc31)C[C@@H]1CCN3C(=O)CCC[C@H]2[C@H]13 (stereo partly drawn)	.	1.7	.	2.6	.
Cc1cc(C)nc(NS(=O)(=O)c2ccc(NC(=O)CSc3ncn[nH]3)cc2)n1	61.8*	3.5	1.3	-5.4	4.5
Cc1cc(O)c(-c2cc(O)c(C)cc2O)cc1O	34.2	47.8*	1.1	23.2	2.6

From PubChem BioAssay
